From PubChem BioAssay (NCI)
The panel holds about 79,000 compounds, 15% with a hit somewhere; the sample as a whole holds those more often. A number with no mark means an inactive call. Calls of active or inactive are those of the source. No stated cut-off is given here; in the data, active means growth inhibition above about 70%; inactive means the rest.

Key:
[1] = NCI Yeast Anticancer Drug Screen. Data for the rad50 strain (AID 155);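 further: 0% = growth of vehicle-only cultures of the same strain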; details: S. cerevisiae rad50 strain growth inhibition; at 50.0 µM; active compounds read high
Outline: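 DNA repair mutant yeast, compound exposure, growth read-out; inhibition is taken relative to vehicle.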

[2] = NCI Yeast Anticancer Drug Screen. Data for the mec2-1 strain (AID 157); details: S. cerevisiae mec2-1 strain, at 50.0 µM, active compounds read high
Outline: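 Strain: mec2-1 (DNA repair/cell cycle alteration). Compound exposure, then growth measured; inhibition expressed relative to vehicle.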

[3] = NCI Yeast Anticancer Drug Screen. Data for the cln2 rad14 strain (AID 165);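 further: 0% = growth equal to vehicle treated cultures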; details: S. cerevisiae cln2 rad14 strain, at 50.0 µM, active compounds read high
Outline: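 Compounds are applied to the cln2 rad14 yeast strain, and growth is then compared with that of vehicle-treated cultures to give inhibition.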

[4] = NCI Yeast Anticancer Drug Screen. Data for the mlh1 rad18 strain (AID 175); details: S. cerevisiae mlh1 rad18 strain growth inhibition; at 50.0 µM; active compounds read high
Outline: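 Read-out is yeast growth inhibition, calculated against vehicle-only controls. The compound was applied to a strain engineered with DNA damage repair alterations.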

[5] = NCI Yeast Anticancer Drug Screen. Data for the sgs1 mgt1 strain (AID 161);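 further: 0% = growth of cultures given vehicle only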; details: S. cerevisiae sgs1 mgt1 strain, at 50.0 µM, active compounds read high
Outline: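 Inhibition of yeast growth, normalised to vehicle-treated controls, is reported for a strain bearing genetic alterations in DNA damage repair.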

[6] = NCI Yeast Anticancer Drug Screen. Data for the bub3 strain (AID 167); details: S. cerevisiae bub3 mutant strain, at 50.0 µM, active compounds read high
Outline: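 In this screen, a yeast mutant lacking normal mitotic checkpoint function is challenged with compound. Relative growth versus vehicle gives the inhibition value.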

Row | SMILES | growth inhibition [1] | growth inhibition [2] | growth inhibition [3] | growth inhibition [4] | growth inhibition [5] | growth inhibition [6]
1 | CCOC(=O)CNC(=O)C(Cc1ccccc1)NC(=O)CNC(=O)OCc1ccccc1 (centres undefined) | 22.4% | 8.6% | 20.4% | 20.8% |  | 
2 | CN(N=Nc1ccc(C#N)cc1)C(C)(C)C | 3.3% |  | -5.85% | 5.55% | 6.5% | -2.35%
3 | CC(C)(CO[C@H]1C[C@H]2CC[C@@]1(C)C2(C)C)[N+](=O)[O-] | 25.4% | -7% | -17.4% | 18.4% |  | 12.9%
4 | CC1CCCCNC1=S (centres undefined) | -6.95% |  | 6.6% | 27.1% | 19.9% | 17.8%
5 | NCCCc1ccc2c(c1)OCO2 | 42.2% |  | 47.7% | 50.5% | 36% | 30.4%
6 | COc1ccc(C=Nc2c(O)ccc3ccccc23)cc1OC | 12.6% |  | -15.3% | -0.75% | -24.9% | -17.4%
7 | O=C(OCc1ccccc1CN1CCOCC1)c1ccc(Cl)cc1 | 42.1% |  | 84% (active) | 74.8% (active) | 75.7% (active) | 87% (active)
8 | C[C@]12CCC3c4ccc(OC(=O)c5ccccc5)cc4CC[C@H]3C1CC[C@@H]2OC(=O)C12OC1CCC2=O (some centres undefined) | -5.4% |  | 1.75% | -9.85% | -7.55% | -27.9%
9 | COc1cc(O)c2c(c1)C(=O)C1=C(C2=O)C(O)C[C@@](C)(O)C1 (some centres undefined) | 89.2% (active) |  | 75.5% (active) | 90% (active) | 92% (active) | 91.2% (active)
10 | Cc1ccc2c(c1)CCC(=O)O2 | 11.4% |  | -17.2% | 3.4% | -1.75% | 10.4%
11 | COc1ccc(C(=O)C(CN(C)C)CN(C)C)cc1OC | 30.6% |  | -5.9% | -18.4% | -14.1% | -11.7%
12 | [Br][Pt+2][Br].[NH-]c1ccc(F)cc1.[NH-]c1ccc(F)cc1 | 34.9% |  | -8.3% | 24.9% | 5.4% | -4.75%
13 | NC(=O)NNc1ccccc1 | 3.6% |  | -16.4% | -29.2% | -1.85% | -7.2%
14 | N#Cc1ccccc1C#N | -0.8% |  | -13.9% | -0.4% | -7.7% | -4.7%
